The values below come from PubChem BioAssay (NCATS).

Results filed as inconclusive are left out. A number with no mark means an inactive call. Unless noted, calls come from the whole dose curve; as a rule, active = well fitted curve in the direction sought with a large enough effect; inconclusive = small, poorly fitted or top-dose-only effect, or another doubt; inactive = no such curve, though single readings can be large; an effect the other way counts as inactive or inconclusive.

One assay can be described thus: S16 Schwann cell viability assay (CellTiter-Glo assay) (AID 624031).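 Note: cellular ATP luminescence as a viability measure; plate controls were DMSO-treated cells for no effect and cell-free wells for full effect; nearly all actives have a fitted effect of over 70% in size.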 The conditions noted are these: S16 rat Schwann cells viability, 24 h; series mostly up to 25.7 µM; activity change, negative = cytotoxicity: at the top concentration. A digest of the protocol: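 Untransfected S16 rat Schwann cells; compound 24 h, 37 °C/5% CO2; CellTiter-Glo ATP luminescence. % activity vs no-cell wells and DMSO controls (0%); concentration-effect curves classed by r2, response magnitude, activity.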
For `CCO[C@H]1O[C@@H]([C@H](COCc2ccccc2)OCc2ccccc2)[C@@H](OCc2ccccc2)[C@H]1O`, the “activity change, negative = cytotoxicity” value is -2.16%.
On the same count and under the same terms, with `C=Cc1c(C)c2cc3nc(cc4[nH]c(cc5nc(cc1[nH]2)C(C)=C5CCC(=O)O)c(CCC(=O)OC)c4C)[C@@]1(C)C3=CC=C(C(=O)OC)[C@H]1C(=O)OC` (tested in a mixture with another compound) the figure was -20.7% [at 57.5 µM].
Still for that read-out and setting: with `O=C(OC[C@@H](O)CO)c1ccccc1Nc1ccnc2cc(Cl)ccc12` the figure was -26.3%.
On the same count and under the same terms, in the case of `CO[C@]1(NC(=O)[C@H](C(=O)O)c2ccc(O)cc2)C(=O)N2C(C(=O)O)=C(CSc3nnnn3C)CO[C@H]21` it was 19.5%; in that of `CCC(=O)[C@@]1(C)[C@H](C)C[C@@H]2[C@@H]3CCC4=CC(=O)C=C[C@@]4(C)[C@H]3[C@H](O)C[C@]21C`, -16%.
In the case of `CCC(C)(C)C(=O)O[C@@H]1C[C@H](C)C=C2C=C[C@H](C)[C@@H](CC[C@H]3C[C@@H](O)CC(=O)O3)[C@H]21`, the “activity change, negative = cytotoxicity” value was 1.68%.
On the same count and under the same terms, in the case of `CCN(CC)[C@@H](C)CN1c2ccccc2Sc2ccccc21` it was -10.3%; in that of `COC(=O)[C@@H]1[C@@H]2C[C@H]3c4[nH]c5cc(OC)ccc5c4CCN3C[C@@H]2C[C@H](OC(=O)/C=C\c2cc(OC)c(OC)c(OC)c2)[C@H]1OC`, -0.204%; in that of `CC=C(/C(=C/C)c1ccc(O)cc1)c1ccc(O)cc1`, 3.17%.
On the same count and under the same terms, with `CC1(C)S[C@@H]2[C@H](NC(=O)[C@@H](N)c3ccccc3)C(=O)N2[C@H]1C(=O)O[C@H]1OC(=O)c2ccccc21` the figure was -6.94%.

A short description of a further assay: S16 Schwann cell PMP22 intronic element firefly luciferase assay (AID 624032).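 Note: plate controls were DMSO for no effect and PTC124 positive control mean for full effect; nearly all actives have a fitted effect of over 30% in size.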 The conditions noted are these: S16 rat Schwann cells, PMP22 element FLuc, 24 h; series mostly up to 25.7 µM; activity change, negative = inhibition: at the top concentration. The gist of the method: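 Rat S16 Schwann cells stably carrying firefly luciferase driven by a PMP22 intronic element, in 10% FBS, treated 24 h at 37 C. ONE-Glo luminescence normalized to PTC124 control and DMSO (0%); curves classed by r2, magnitude and activity.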
In the case of `CCC(C)(C)C(=O)O[C@@H]1C[C@H](C)C=C2C=C[C@H](C)[C@@H](CC[C@H]3C[C@@H](O)CC(=O)O3)[C@H]21`, the “activity change, negative = inhibition” value was 6.86%.
`CCN(CC)[C@@H](C)CN1c2ccccc2Sc2ccccc21`: the “activity change, negative = inhibition” value is 0.836%.
Take `CC=C(/C(=C/C)c1ccc(O)cc1)c1ccc(O)cc1`: the “activity change, negative = inhibition” value was -3.92%.
On the same count and under the same terms, with `CC1(C)S[C@@H]2[C@H](NC(=O)[C@@H](N)c3ccccc3)C(=O)N2[C@H]1C(=O)O[C@H]1OC(=O)c2ccccc21` the figure was -11.5%.

Another assay can be described thus: S16 Schwann cell PMP22 intronic element beta-lactamase assay (AID 624044; calls by dose curve;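 note: 0% = DMSO and -100% = potassium clavulanate positive control; nearly all actives have a fitted effect of over 15% in size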). The settings on record: S16 rat Schwann cells, PMP22 element beta-lactamase FRET, 24 h; series mostly up to 17.1 µM; ratio activity, negative = inhibition: at the top concentration. A digest of the protocol: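 Beta-lactamase reporter under a PMP22 intronic regulatory element in stable S16 rat Schwann cells; 24 h compound exposure. 460 nm blue signal normalized between DMSO (0%) and potassium clavulanate, with 535 nm FRET tracking viability; curves classed by r2 and response.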
As to `CCO[C@H]1O[C@@H]([C@H](COCc2ccccc2)OCc2ccccc2)[C@@H](OCc2ccccc2)[C@H]1O`, the “ratio activity, negative = inhibition” value was -4.66%.
On to `COc1cc(N[C@@H](C)CCCN)c2ncccc2c1`, for which the “ratio activity, negative = inhibition” value was -0.944%.
Still for that read-out and setting: with `C=Cc1c(C)c2cc3nc(cc4[nH]c(cc5nc(cc1[nH]2)C(C)=C5CCC(=O)O)c(CCC(=O)OC)c4C)[C@@]1(C)C3=CC=C(C(=O)OC)[C@H]1C(=O)OC` (tested in a mixture with another compound) the figure was 5.74% [at 38.3 µM].
Same read-out and setting: with `CO[C@]1(NC(=O)[C@H](C(=O)O)c2ccc(O)cc2)C(=O)N2C(C(=O)O)=C(CSc3nnnn3C)CO[C@H]21` the figure was 1.42%; with `COc1ccc2c(c1)N(C[C@@H](C)CN(C)C)c1ccccc1S2`, -3.13%.
In the case of `CCC(=O)[C@@]1(C)[C@H](C)C[C@@H]2[C@@H]3CCC4=CC(=O)C=C[C@@]4(C)[C@H]3[C@H](O)C[C@]21C`, the “ratio activity, negative = inhibition” value is 2.36%.
On to `CCC(C)(C)C(=O)O[C@@H]1C[C@H](C)C=C2C=C[C@H](C)[C@@H](CC[C@H]3C[C@@H](O)CC(=O)O3)[C@H]21`, for which the “ratio activity, negative = inhibition” value was 9.19%.
As for `CC=C(/C(=C/C)c1ccc(O)cc1)c1ccc(O)cc1`, the “ratio activity, negative = inhibition” value was 7.49%.
Same read-out and setting: with `CC1(C)S[C@@H]2[C@H](NC(=O)[C@@H](N)c3ccccc3)C(=O)N2[C@H]1C(=O)O[C@H]1OC(=O)c2ccccc21` the figure was 0.708%.
